# Measured values reported in PubChem BioAssay AID2314 (National Center for Advancing Translational Sciences (NCATS), 2010).
# “And” between values parts separate entries of the source, which are not always exact repeats. Equal entries are not always repeated. Out of some 300,000 compounds screened, about 37,000 (12%) were called active. Cut-off read from the data, not from the text of the source: active = max response mostly above about 13% (no sharp cut-off); inactive = mostly below about 14%. The sample as a whole holds a higher share of actives than the screen did.
# Test: Cycloheximide Counterscreen for Small Molecule Inhibitors of Shiga Toxin; note: read at 38.3 µM for the half of the compounds with a filed dose; 0% is about no effect
# Settings: cell reporter, cycloheximide protein synthesis inhibition counterscreen; hits give high values
row,SMILES,max response
1,CC(C)[C@@H](C(=O)O)N(Cc1cccc(CN([C@H](C(=O)O)C(C)C)S(C)(=O)=O)c1)S(C)(=O)=O,-2.74% (inactive)
2,CCCn1nc(NS(=O)(=O)c2ccc(F)cc2)c2cc3ccccc3nc21,-11.4% (inactive)
3,O=C(Nc1cccc(O)c1)c1ccc(C(=O)c2ccccc2)o1,40.5% (active)
4,COc1ccc(-c2nc(N)ncc2-c2ccc(Cl)cc2)c(O)c1,-1.99% (inactive)
5,OCCNc1nc2ccccc2n1-c1ncnc2sc3c(c12)CCC3,-6.62% (inactive)
6,COc1ccccc1OCC(=O)O/N=C(\N)c1ccccn1,46.9% (active)
7,CCc1ccc(NC(=O)CC2C(=O)NCCN2C(=S)Nc2ccccc2)cc1 (configuration not stated),5.14% (inactive)
8,Cc1c(NC(=O)c2c([N+](=O)[O-])cnn2C)c(=O)n(-c2ccccc2)n1C,-6.14% (inactive)
9,CC1CCN(C(=O)CN(c2ccc(Oc3ccccc3)cc2)S(C)(=O)=O)CC1,0.761% (inactive)
10,COc1cc(NC(=S)N2CCCC(C)C2)c(OC)cc1Cl (configuration not stated),17.5% (active)
11,CCOc1ccc2[nH]c3nc(SCC(=O)NC4CCCC4)nnc3c2c1,-2.15% (inactive)
12,Cc1nnnn1/C(=C\c1ccccc1)C(=O)OCC(=O)N1CC2(C)CC1CC(C)(C)C2 (configuration not stated),-5.53% (inactive)
13,N/C(=N\OC(=O)Cc1ccc([N+](=O)[O-])cc1)c1ccccn1,61.5% (active)
14,CCn1c(C(O)c2cc(OC)ccc2OC)nc2ccccc21 (configuration not stated),5.8% (inactive)
15,COc1cccc(CNC(=O)CCC2CCCN(C(=O)c3ccc(F)c(Cl)c3)C2)c1 (configuration not stated),0.816% (inactive)
16,CC(OC(=O)CN1C(=O)COc2ccccc21)C(=O)NCc1ccc(F)cc1 (configuration not stated),-2.2% (inactive)
17,COc1cc(OC)c2c(-c3cccc(-c4cccc(N)c4)c3)cc(=O)oc2c1,-2.04% (inactive)
18,Cc1ccc(N(C(=O)C(F)(F)F)C(C(=O)NC2CCCCC2)c2ccncc2)cc1C (configuration not stated),-3.75% (inactive)
19,COc1cc(NC(=O)Nc2ccc(C)cc2)cc([N+](=O)[O-])c1,24% (inactive)
20,CCOc1ccc(CN2CCNC(=O)C2CC(=O)NCCCC2CCCC2)cc1 (configuration not stated),16.3% (inactive)
21,Cc1[nH]n(-c2ccc(Cl)cc2)c(=O)c1/C=N/n1c(C)nc2ccccc2c1=O,-2.58% (inactive)
22,Cc1cccc(-n2nc3c(c2NC(=O)c2cc4ccccc4o2)CS(=O)(=O)C3)c1,-5.35% (inactive)
23,Cn1cccc1Cc1nnc(SCC(=O)NCc2ccc3c(c2)OCO3)n1CCc1ccccc1,1.14% (inactive)
24,COc1ccc(C(=O)NC2=NCCS2)c(OC)c1,32.6% (active)
25,COc1cc([N+](=O)[O-])cc([N+](=O)[O-])c1NC(=O)N1CCOCC1,-3.17% (inactive)

row,SMILES,max response
1,Cn1c(SCC(=O)N2CCOCC2)nnc1-c1ccc(NC(=O)c2ccccc2F)cc1,-4.11% (inactive)
2,O=C(Nc1nnc(-c2ccc(F)cc2)s1)c1c(F)cccc1Cl,-1.16% (inactive)
3,Cc1cccc(CSc2nnc(C)c(=O)n2N)c1,-1.39% (inactive)
4,COc1ccc(CN2CCCC(C(=O)c3ccc(Cl)cc3)C2)cc1Cn1cncn1 (configuration not stated),-7% (inactive)
5,CCn1c(SCC(=O)c2ccc3ccccc3c2)nnc1-c1cccs1,-2.54% (inactive)
6,COc1ccc(NC2CCCN(C(=O)c3ccncc3)C2)cc1 (configuration not stated),-1.48% (inactive)
7,FC(F)(F)c1nnc2c3ccccc3c(Cl)nn12,-3.49% (inactive)
8,C=CCNc1nc(Nc2ccc(Cl)cc2)nc(OC)n1,35.6% (active)
9,O=C(NCc1ccccc1Cl)C1CCN(c2ncnc3c2nc2n3CCCCC2)CC1,17% (inactive)
10,Cc1cccc(C2C3=C(CCCC3=O)N=C3c4ccccc4C(=O)C32)c1 (configuration not stated),-3.21% (inactive)
11,COc1ccccc1C1/C(=C(/O)c2ccc(OC(C)C)cc2)C(=O)C(=O)N1c1cc(C)on1 (configuration not stated),-2.72% (inactive)
12,O=C(OCCN=C1NS(=O)(=O)c2ccccc21)c1cccc([N+](=O)[O-])c1,0.837% (inactive)
13,O=C(/C=C\c1cn(-c2ccccc2)nc1-c1cccs1)N1CCOCC1,17.5% (active)
14,O=C1c2ccccc2C(=O)N1CCCc1nc(-c2ccccc2)no1,4.56% (inactive)
15,CC(=O)c1cccc(NC(=O)C2CCN(C(=O)c3ccccc3Cl)CC2)c1,-2.1% (inactive)
16,COc1cc(NS(=O)(=O)c2ccccc2)ccc1-n1nc(C)cc1C,-2.43% (inactive)
17,O=C(Nc1ccc(CSc2ccccc2)cc1)c1ccc(CN2CCOCC2)cc1,-1.82% (inactive)
18,O=C(Oc1ccc2c(c1)CCC2)N1CCOCC1,53.5% (active)
19,CC(NC(=S)Nc1ccccc1)C1COc2ccccc2O1 (configuration not stated),-3.29% (inactive)
20,COc1ccc(C(=O)NC2CCN(C(=S)Nc3ccccc3)CC2)cc1,-4.48% (inactive)
21,O=C(O)CCC(=O)O,7.04% (inactive)
22,O=C(NC(=S)N1CCCCC1c1cccnc1)c1ccccc1 (configuration not stated),11.6% (inactive)
23,COc1cccc(C(=O)NCCSc2ccc(Br)cc2)c1,3.16% (inactive)
24,CCC(C)N1CC(=O)N2Cc3[nH]c4ccccc4c3C[C@H]2C1=O (some centres not stated),-5.44% (inactive)
25,COc1cc(/C=N/O)ccc1OCc1ccc([N+](=O)[O-])cc1,88.7% (active)

row,SMILES,max response
1,COc1ccccc1N1CCN(C(=O)c2cc(=O)c3cc(C)ccc3o2)CC1,-2.83% (inactive)
2,O=C(O)CC1=C(Nc2ccccc2)C(=O)N(c2ccccc2)C1c1ccc(Cl)cc1 (configuration not stated),38.1% (active)
3,CC(C)C[C@H](NC(=O)N1CCn2c1nc1ccccc12)C(=O)NC1CC1,-12.6% (inactive)
4,S=C(NNC(=S)NC1CC2C=CC1C2)NC1CC2C=CC1C2 (configuration not stated),9.74% (inactive)
5,Nc1nc(Nc2ccccc2F)nc(NC2CCCCC2)c1[N+](=O)[O-],-1.02% (inactive)
6,COc1cc(OC)cc(C(=O)N[C@H](C(=O)OCC(=O)NC(C)c2ccccc2)C(C)C)c1 (some centres not stated),6.33% (inactive)
7,O=C(OCC(=O)c1c[nH]c2ccccc12)c1cccc(O)c1,72.9% (active)
8,O=C(Nc1nncs1)c1ccccc1NS(=O)(=O)c1cccs1,2.77% (inactive)
9,Cc1nnc(OCC(=O)NCCC2=CCCCC2)c2ccccc12,-1.88% (inactive)
10,CSc1cccc(NC(=O)CN2C(=O)COc3ccc(S(=O)(=O)N4CCOCC4)cc32)c1,-0.43% (inactive)
11,COc1cccc(C(=O)Nc2cc3c(cc2Br)OCCCO3)c1,86.1% (active)
12,Cc1cccnc1CC(C)NC(=O)c1cc(COc2cncc(Cl)c2)on1 (configuration not stated),32.7% (active)
13,CCC(=O)c1cc2c(cc1NC(=O)c1cccs1)OCCO2,-4.08% (inactive)
14,Cc1ccc(-n2nc3c(=O)n(C(C)C(=O)NCc4ccc5c(c4)OCO5)nc(C)c3c2C)cc1 (configuration not stated),7.33% (inactive)
15,O=[N+]([O-])c1cc(C(F)(F)F)ccc1NN=C1CCCC1,-3.4% (inactive)
16,COc1ccc(CN2CC(C(=O)NCCc3ccc(Cl)cc3)CC2=O)cc1 (configuration not stated),-3.25% (inactive)
17,O=C(COC(=O)c1ccncc1)c1ccccc1,18.7% (active)
18,O=S1(=O)N=C(N(CCO)/N=C/c2ccccc2F)c2ccccc21,-7.2% (inactive)
19,COc1ccc(NC(=O)C2=CC(c3ccc(OC)c(OC)c3)=NS(=O)(=O)N2C)cc1,-6.05% (inactive)
20,Cc1cc2cc(CNC(=O)c3ccc(S(=O)(=O)N4CCOCC4)cc3)ccc2[nH]1,-2.1% (inactive)
21,C=CCC1(C#N)C(=S)NC(C)=C(C(=O)OCC)C1c1ccccc1 (configuration not stated),-1.77% (inactive)
22,C/C(CCc1ccccc1)=N\NC(=O)c1ccc(CN2CCOCC2)cc1,6.88% (inactive)
23,COc1cccc(NC(=O)NCc2ccc(F)cc2)c1,10.4% (active)
24,O=C(Nc1ccc2c(c1)OCO2)c1sc2cc(Cl)ccc2c1Cl,2.36% (inactive)
25,Cc1ccc(CNC(=O)CCS(=O)(=O)c2ccc3c(c2)CC(C)N3C(=O)C2CC2)o1 (configuration not stated),22.1% (active)

row,SMILES,max response
1,CN(C)CCCN(C(=O)COc1ccccc1)c1nc2c(Cl)cccc2s1,-4.5% (inactive)
2,CCCCCCNS(=O)(=O)c1ccccc1Br,-2.52% (inactive) and 6.23% (inactive)
3,Cc1cccc(N2CCN(c3ccc(C(N)=O)cc3[N+](=O)[O-])CC2)c1C,-1.03% (inactive)
4,Cc1cnc(NC(=O)CSc2nnc(-c3ccccc3)n2Cc2ccccc2)s1,-3.18% (inactive)
5,C=CCc1cccc2cc(C(=O)Nc3ccc(NC(C)=O)cc3)c(=O)oc12,7.03% (inactive)
6,CCOC(=O)N/N=C/c1cccnc1,11.3% (inactive)
7,CCOc1ccc(N(C(=O)c2snc(C(N)=O)c2N)C(C(=O)NCC2CCCO2)c2c[nH]c3ccccc23)cc1 (configuration not stated),1.95% (inactive)
8,O=C(c1ccccc1)c1ccc(OC(=O)N2CCCC2)cc1,37.5% (active)
9,CN(C)S(=O)(=O)c1cccc(NC(=S)NCc2ccc3c(c2)OCO3)c1,0.966% (inactive)
10,Cc1cc(C)cc(C(=O)NCCN2CCOCC2)c1,-3.62% (inactive)
11,COc1ccc(NC(=O)CSc2ccc(-c3ccco3)nn2)c(OC)c1,9.5% (inactive)
12,OCCNc1nc(Nc2ccc(Cl)c(Cl)c2)nc2ccccc12,10.5% (active)
13,CCc1cc2c(NC(Cc3ccccc3)C(=O)O)ncnc2s1 (configuration not stated),1.45% (inactive)
14,CC(=O)c1ccc(OCCN2CCOCC2)cc1,3.75% (inactive)
15,COc1ccc(Cl)cc1NC(=O)c1cccc(N2C(=O)C3CC=CCC3C2=O)c1 (configuration not stated),-2.41% (inactive)
16,Cc1ccc(-c2cc(C(=O)N/N=C/C=C/c3ccco3)c3ccccc3n2)cc1C,26.2% (inactive)
17,O=C(/C=C/c1ccc(Cl)cc1)Nc1ccc(S(=O)(=O)Nc2ncccn2)cc1,5.75% (inactive)
18,CCCCc1nc(SCC(=O)Nc2nnc(C(C)C)s2)n[nH]1,26.4% (inactive)
19,c1ccc2[nH]c(-c3nc4ccccc4[nH]3)nc2c1,33.9% (active)
20,CCCc1nnc(NC(=O)CCC(=O)NC2CC2)s1,-2.75% (inactive)
21,O=C(NNC(=S)Nc1ccc(F)cc1)[C@H]1C[C@@H]1c1ccccc1,-2.55% (inactive)
22,O=C(OCC(=O)N1CCN(C(=O)c2ccco2)CC1)c1cccc(O)c1,5.85% (active)
